Hit rate of the full screen: of about 1,300 compounds, about 270 (21%) were called active.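 How the source made its calls: active means dose-dependent rise or fall in viability, either side of zero, with half-maximal concentration at or below a set limit; inconclusive means flat curve at 30 to 70% viability loss, or poor fit; inactive means flat within 30% either way, or potency beyond limit.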 Not all results are given here. A call without a number means that no potency is given here. Potency and affinity values are given separately.
experiment: A375 melanoma cell viability reduction, dose response, counter-screen for MITF modulator project, cherry-pick samples, set 2 (AID 540335); details: CellTiter-Glo ATP luminescence, 24 h; series mostly up to 35 µM;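 further: A375 human melanoma cells which do not depend on MITF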

| SMILES | outcome |
| --- | --- |
| O=C1CCC2S/C(=C/Nc3ccc(C(F)(F)F)cc3)C(=O)N12 (stereo not drawn) | inactive |
| CCCC(=O)N1CCN(c2ccc(NC(=O)c3ccc([N+](=O)[O-])o3)cc2Cl)CC1 | inactive |
| COc1ccc(NC(=O)CCC(=O)N/N=C/c2ccc([N+](=O)[O-])s2)cc1 | inactive |
| CCCCNC(=O)Nc1ccc(C2SCCS2)cc1 | inactive |
| O=C(Nc1ccccn1)c1ccc(Br)s1 | inactive |
| N=c1n(CC(=O)c2ccc(Br)cc2)c2ccccc2n1Cc1ccccc1 | inactive |
| O=C(N/N=C/c1ccc([N+](=O)[O-])s1)c1cccc(Br)c1 | inactive |
| Cc1ccc(NCC(=O)N/N=C\c2ccc([N+](=O)[O-])o2)cc1 | inactive |
| Cc1c(C(=O)Nc2ccc(S(=O)(=O)N(C)C3CCN(C)CC3)cc2)oc2c(Cl)cccc12 | inactive |
| COc1cc(SC)ccc1C(=O)Nc1ncc(C)s1 | inactive |
| COc1cc(SC)ccc1C(=O)Nc1ccc(Br)cn1 | inactive |
| O=C(CNC(=O)c1ccccc1)N/N=C/c1ccc([N+](=O)[O-])s1 | inactive |
| O=C(Nc1cccc(S(=O)(=O)N2CCCCC2)c1)c1ccc([N+](=O)[O-])o1 | inactive |
| Cc1nc2ccccn2c1C(=O)N/N=C/c1ccc([N+](=O)[O-])o1 | inactive |
| Cc1nc(SCC(=O)Nc2ccc(CN3CCCC3)cc2)c2c(C)c(C)sc2n1 | inactive |
| Cc1ccc2oc(C(Cl)(Cl)Cl)cc(=O)c2c1 | inactive |
| O=C(Nc1cccnc1Cl)c1cc(-c2ccco2)on1 | inactive |
| CCN(CC)S(=O)(=O)c1ccc(N2CCCC2)c(NC(=O)c2ccc([N+](=O)[O-])o2)c1 | inactive |
| O=C(Nc1ccc(N2CCN(C(=O)c3ccccc3)CC2)cc1)c1ccc([N+](=O)[O-])o1 | inactive |
| O=C(CCl)N1CCN(S(=O)(=O)c2ccc3c(c2)CCC3)CC1 | inactive |
| Cc1cc(C)c2c(N)c(C(=O)Nc3ncc(C)s3)sc2n1 | inactive |
| O=C(CCl)N(c1ccccc1)c1c[nH]c2ccccc12 | inactive |

| SMILES | outcome |
| --- | --- |
| O=C(Nc1ccccc1)NN(C(=O)CCl)c1ccccc1 | inactive |
| N#C/C(=C\c1ccc(OCc2ccc(C(=O)O)cc2)cc1)C(=O)N1CCOCC1 | inactive |
| O=C(C#Cc1ccccc1)c1cccc([N+](=O)[O-])c1 | inactive |
| COc1ccc(C)cc1Nc1nc(N)c2cc(OC)c(OC)cc2n1 | inactive |
| COc1cccc(-c2ccc3c(N)c(C(=O)NC4CC4)sc3n2)c1 | inactive |
| O=C(O)c1ccc(C(=O)Nc2ccc(F)cc2)cc1 | inactive |
| O=C(Nc1ccc([N+](=O)[O-])cc1)c1ccccc1 | inactive |
| Cn1cc([N+](=O)[O-])c(C(=O)Nc2nc(-c3ccc(Cl)cc3)cs2)n1 | inactive |
| COc1ccc(C(NC(C)=O)c2ccc3cccnc3c2O)c(OC)c1 (stereo not drawn) | inactive |
| COc1cc(OC)cc(C(=O)Nc2ccc3c(c2)OCCO3)c1 | inactive |
| COc1cccc(NC(=O)Nc2cccc(C(=O)O)c2)c1 | inactive |
| COC(=O)CCS(=O)(=O)c1nc(-c2ccccc2)cc(C(F)(F)F)n1 | inactive |
| Cc1nc(C)c(C(=O)N/N=C/c2cc(Br)ccc2O)s1 | inactive |
| O=C(N/N=C/c1cccc2cccnc12)c1ccccc1O | inactive |
| Cc1ccc(C#CC[N+]2(CC#Cc3ccc(C)cc3)CCCCC2)cc1 | inactive |
| O=C(Nc1nc(-c2ccccn2)cs1)c1ccc([N+](=O)[O-])o1 | inactive |
| CS(=O)(=O)N1CCN(c2ccc(NC(=O)c3ccc([N+](=O)[O-])o3)cc2)CC1 | inactive |
| Cc1cccc(NC(=O)c2ccc([N+](=O)[O-])o2)c1C | inactive |
| COc1cc(/C=N/N=C(N)N)ccc1OCc1ccc(Cl)cc1 | inactive |
| Cc1cc(NC(=O)c2ccc([N+](=O)[O-])o2)ccc1NC(=O)c1ccco1 | inactive |
| COc1ccccc1NS(=O)(=O)c1cc(NC(=O)c2ccc(Cl)nc2)ccc1Cl | inactive |
| CCCCNc1nc(=S)n(-c2ccccc2)c(C)c1C(C)=O | inactive |

| SMILES | outcome |
| --- | --- |
| CC(=O)Nc1ccc(-c2nc3ccccc3o2)cc1 | inactive |
| CC(=O)Nc1ccc2c(c1)ncn2-c1ccccc1 | inactive |
| Cn1nc([N+](=O)[O-])nc1S(C)(=O)=O | inactive |
| CS(=O)(=O)c1ncc(Cl)c(C(=O)Nc2ccc(N3CCOCC3)cc2)n1 | inactive |
| O=C(c1ccc(S(=O)(=O)Cc2ccccc2Cl)c([N+](=O)[O-])c1)N1CCN(c2ccccn2)CC1 | inactive |
| O=C(Cc1ccc2c(c1)OCO2)NN=Cc1ccc([N+](=O)[O-])o1 | inactive |
| Cn1nnnc1Sc1ncnc2scc(-c3cccs3)c12 | inactive |
| O=C(NC1CCCC(C(F)(F)F)C1)c1ccc([N+](=O)[O-])o1 (stereo not drawn) | inactive |
| CC(O)CNC(=O)C1CCN(Cc2ccc(OCc3ccccc3)cc2)CC1 (stereo not drawn) | inactive |
| CCCN1CCC(NCc2cn(C)nc2-c2ccc(Oc3ccccc3)cc2)CC1 | inactive |
| O=C(O)c1ccc(N/N=C/c2ccc3nccnc3c2)cc1 | inactive |
| CN(C)CCCNC(=O)/C(=C\c1ccc(-c2ccc(Br)cc2)o1)NC(=O)c1ccccc1 | inactive |
| Cc1ccc(-c2nc(C(=O)NCCCN(C)C)cc3c2[nH]c2ccccc23)cc1 | inactive |
| Cc1ccc(C(=O)N/C(=C\c2ccc(-c3ccccc3[N+](=O)[O-])o2)C(=O)NCCN(C)C)cc1 | inactive |
| CCOCCCNC(=O)/C(C#N)=C/c1ccc([N+](=O)[O-])o1 | inactive |
| CCN(CC)CCC(=O)N1C/C(=C/c2ccccc2)C(=O)/C(=C\c2ccccc2)C1 | inactive |
| COc1cc(NC(=O)COc2ccccc2[N+](=O)[O-])ccc1NC(=O)c1cccs1 | inactive |
| O=C(Cn1ncc(Cl)c(Cl)c1=O)Nc1ccc2c(c1)OCO2 | inactive |
| O=C(c1ccccc1)c1cc(Cl)ccc1N1C(=O)C=CC1=O | inactive |
| O=C(N/N=C/c1ccc([N+](=O)[O-])o1)c1ccc(O)cc1 | inactive |
| Cc1cc(Sc2ncnc(N)c2[N+](=O)[O-])ncn1 | inactive |
| Cc1cccc2sc(N(CCCN(C)C)C(=O)c3nc4ccccc4s3)nc12 | inactive |

| SMILES | outcome |
| --- | --- |
| COc1cccc2sc(N3CCN(C(=O)c4ccc([N+](=O)[O-])o4)CC3)nc12 | inactive |
| CN(C)c1ccc(C2=NOC(CN3C(=O)c4ccccc4S3(=O)=O)C2)cc1 (stereo not drawn) | inactive |
| COc1cc(OC)cc(-c2oc(=O)c3cc(OC)c(OC)cc3c2C(F)(F)F)c1 | inactive |
| CCN1CCN(c2ccc(Nc3ccnc4ccccc34)cc2)CC1 | inactive |
| O=C(Nc1nnc(Cc2ccccc2)s1)c1ccccc1 | inactive |
| CCOc1ccc(NC(=O)Nc2cccc(C(=O)O)c2)cc1 | inactive |
| Cc1ccc(/C=N/Nc2ccc(C(=O)O)cc2)s1 | inactive |
| C/C(=N\NC(=O)C(c1ccccc1)c1ccccc1)c1ccccn1 | inactive |
| O=C(c1ccc([N+](=O)[O-])s1)N1CCN(c2ccccn2)CC1 | inactive |
| O=c1c2ccccc2cnn1CCOc1ccccc1 | inactive |
| Cc1nc2ccccc2n1/N=C/c1ccc([N+](=O)[O-])s1 | inactive |
| CCCOCc1ccc(O)c2ncccc12 | inactive |
| CN(C)C1CCN(Cc2cc(COCc3ccccc3)c3cccnc3c2O)C1 (stereo not drawn) | inactive |
| Cc1cc(C(C)(C)C)cc(C)c1Cn1c2[n+](c3ccc(C(F)(F)F)cc31)CCCCC2 | inactive |
| Cc1ccc(-n2nnnc2CNC(=O)c2ccc([N+](=O)[O-])o2)cc1C | inactive |
| Cc1nc2nc(C)c(NS(=O)(=O)c3ccc4c(c3)CCCC4)c(=O)n2[nH]1 | inactive |
| CCCN(CCC)C1=CC(=[N+]2CCCC2)CC(C)(C)C1 | inactive |
| CN(Cc1ccccc1)C1=CC(=[N+]2CCCC2)CC(C)(C)C1 | inactive |
| CN(C)S(=O)(=O)c1ccc(-c2csc(N/N=C/c3ccco3)n2)cc1 | inactive |
| COc1ccc(C(=O)N/N=C/c2cc(Br)ccc2O)cc1OC | inactive |
| CCOc1ccc(N/C=C/C(=O)c2ccc(OC)c(OC)c2)cc1 | inactive |
| Cc1ccc(-c2n[nH]c(=O)c3ccccc23)cc1S(=O)(=O)NCC1CCCO1 (stereo not drawn) | inactive |

| SMILES | outcome |
| --- | --- |
| COc1ccc(C(=O)/C=C/C(=O)N(CC(=O)NC2CCCCC2)Cc2ccc(F)cc2)c(O)c1 | inactive |
| COc1ccc(NC(=O)NC(=O)c2ccccc2)cc1 | inactive |
| COc1ccc(N/N=C/c2c(C(=O)O)ccc3ccccc23)cc1 | inactive |
| N#CC(C#N)=C1C=CC=CN1/C(=C\c1ccco1)C(=O)c1ccc(Cl)cc1 | inactive |
| COc1ccccc1-c1cc(C(F)(F)F)nc(S(C)(=O)=O)n1 | inactive |
| Cc1ccc2c(C(=O)CCl)c(C)[nH]c2c1 | inactive |
| O=S(=O)(CC(CN1CCCCC1)N1CCCCC1)c1ccc2ccccc2c1 (stereo not drawn) | inactive |
| COc1ccc(C(=O)C(CN2CCOCC2)c2ccccc2)cc1 (stereo not drawn) | inactive |
| CC(NC(=O)C12CC3CC(CC(C3)C1)C2)C(=O)NN=Cc1ccc([N+](=O)[O-])o1 (stereo not drawn) | inactive |
| COC1=C(c2ccccc2)C(=O)c2ccccc2C1=O | inactive |
| COc1ccc(-c2nc(-c3ccccc3OC)no2)cc1OC | inactive |
| CN1CCN(C2=C(NS(=O)(=O)c3cccs3)C(=O)c3ccccc3C2=O)CC1 | inactive |
| COc1ccc2nc(C)cc(NCc3cccc(C(F)(F)F)c3)c2c1 | inactive |
| O=C1C=CC(=C(c2ccc(O)cc2)c2ccc(O)cc2)C=C1 | inactive |
| CC(C)(C)C(=O)/C(=C/c1ccncc1)n1cncn1 | inactive |
| O=C(Nc1ccc2oc(-c3cccnc3)nc2c1)c1ccc([N+](=O)[O-])o1 | inactive |
| CC(=O)Nc1ccc(NC(=O)c2nc(S(=O)(=O)Cc3ccccc3)ncc2Cl)cc1 | inactive |
| COc1ccccc1NC(=O)c1nc(S(=O)(=O)Cc2ccccc2)ncc1Cl | inactive |
| Cc1ccc(C(=O)c2cccc(N)c2)cc1C | inactive |
| COc1cc(NC(=O)COc2cc(O)c3c(c2)OC(C)(C)CC3=O)cc(OC)c1OC | inactive |
